Bioassay records deposited in PubChem by National Center for Advancing Translational Sciences (NCATS).
D2 ag-1: human D2 receptor agonism in beta-arrestin assay | DiscoveRx PathHunter D2 beta-arrestin, luminescence, 90 min; 100% = 57 uM dopamine signal | activation, % (no concentration beside the values) | actives 0.084% (n = 360,000) | AID 624465; in the data active = activation above about 40%
Target sequence (P14416 whole entry, looked up): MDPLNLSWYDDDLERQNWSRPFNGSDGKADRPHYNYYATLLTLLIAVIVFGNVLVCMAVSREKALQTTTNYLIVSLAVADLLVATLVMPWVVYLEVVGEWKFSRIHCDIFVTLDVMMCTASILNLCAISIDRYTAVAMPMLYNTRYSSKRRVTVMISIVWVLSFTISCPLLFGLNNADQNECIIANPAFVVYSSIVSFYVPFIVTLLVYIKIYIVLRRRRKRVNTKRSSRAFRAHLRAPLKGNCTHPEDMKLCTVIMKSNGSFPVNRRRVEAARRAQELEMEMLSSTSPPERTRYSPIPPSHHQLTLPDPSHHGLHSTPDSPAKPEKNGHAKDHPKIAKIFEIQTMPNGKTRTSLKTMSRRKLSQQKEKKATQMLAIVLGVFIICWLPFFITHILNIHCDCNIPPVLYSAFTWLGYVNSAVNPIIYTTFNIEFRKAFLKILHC
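DiscoveRx PathHunter D2 beta-arrestin cells (2,100/well) attached overnight, then compound-stimulated 90 min at 37 C in HBSS/10 mM HEPES/0.1% Tween-20 buffer; beta-galactosidase complementation read by luminescence after 1 h at ambient temperature. Dopamine 57 uM final (EC100) as control.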
D2 PAM-1: positive allosteric modulators of human D2 dopamine receptor; P14416; DiscoveRx D2 beta-arrestin cells, luminescence, 90 min; 100% = 57 uM dopamine signal; potentiation, % (concentration not given with the values); AID 624464; actives 0.23% (n = 360,000); in the data active = potentiation above about 50%
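PathHunter beta-arrestin assay in DiscoveRx D2 cells. Compounds were added with an EC20 of dopamine (50 nM final) for 90 min at 37 deg C. Luminescence was read 1 h after detection reagent, with 57 uM dopamine as the EC100 control.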
D2 antag: antagonists of human D2 dopamine receptor; P14416; HEK293 TREx D2 cells, calcium flux, dopamine EC80; inhibition, % at 10 µM; actives 2% (n = 340,000); in the data active = inhibition above about 30%; inactive = below that, where a call was filed; note: 0% is about no effect
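Dopamine at EC80 is the agonist stimulus; test compounds precede it by 180 s. Calcium flux read kinetically in a force-coupled, inducible HEK293 T-REx D2 cell line.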
D2 PAM-2: positive allosteric modulators of human D2 dopamine receptor; P14416; HEK293 T-REx D2, calcium flux, EC20 dopamine potentiation; potentiation, % at 10 µM; actives 0.34% (n = 340,000); AID 485347;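 active = potentiation over 3 SD above the plate norm, cut at about 30% in these data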; note: 0% is about no effect
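Using a no-wash calcium dye in inducible, force-coupled HEK293 Trex cells expressing D2, we tracked fluorescence each second for 180 s after compound, then for 180 s after EC20 dopamine to detect augmented signalling.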
D2 ag-2: D2 dopamine receptor (human) agonism | P14416 | HEK293 T-REx D2 cells, calcium flux agonist mode | activation, % at 2 µM | actives 0.53% (n = 340,000);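 active = activation over 3 SD above normal in the single-dose calcium agonist read, cut at about 30% in these data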; note: 0% is about no effect
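Calcium-flux readout, 1 cycle/sec over 180 s following compound pin transfer, in inducible HEK293 Trex D2 cells (force-coupled); dopamine controls included. Positive calcium responses during this window marked compounds as potential agonists.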
Numbers without * were called inactive; ? = inconclusive; · = not tested or not shown. Most compounds without a hit are left out; they make up all but 2.4% or so of the library.

SMILES	D2 ag-1	D2 PAM-1	D2 antag	D2 PAM-2	D2 ag-2
COc1ccc(C(=O)O)c(OC)n1	-6.2	-5.4	30.1*	-7.2	-1.7
CCOC(=O)c1ccc(NC(=O)c2c(-c3c(F)cccc3Cl)noc2C)cc1	·	·	·	1.7	-0.3
Cc1ccc(NC(=O)CSCc2c(C)noc2C)cc1C	-4.8	7.6	0.9	-7.9	-0.5
CCC(C)NC(=O)C(CCSC)NC(=O)c1ccccc1 (stereo unspecified)	-5.5	1.0	22.8	1.7	0.8
Cc1ccc(CNc2nc3ccccc3n3nnnc23)cc1	-1.2	52.0*	-11.3	-4.4	0.8
COc1ccc(OC)c(NC(=O)c2cnn(-c3ccc(C)cc3)c2C2CCNCC2)c1	·	·	·	-5.7	0.2
CCc1ccc(CNC(=O)c2cnc3sc(N(CC)CC)nn3c2=O)cc1	·	·	·	2.2	0.9
CCOc1ccc(NC(=NCc2ccc3c(c2)OCO3)SC2CC(=O)N(c3ccccc3)C2=O)cc1 (stereo unspecified)	-4.4	-3.1	-8.1	31.2*	0.7
CN1CCN(CCCCOc2ccc(F)cc2)CC1	-2.3	-10.3	-8.2	9.5	0.3
Cc1cc(/C=N/O)c(C)n1-c1ccc(Br)cc1	-3.2	-6.9	37.7*	-0.8	-1.4
Cc1cc(C)c(C#N)c(N2CCCC2)n1	-1.4	-2.3	6.3	1.8	-1.0
CCc1nnc(NC(=O)c2ccc(COc3ccc(C)cc3)o2)s1	-3.0	-0.2	30.2*	0.0	0.6
Cc1nn(-c2ccccc2)c(C)c1NC(=O)COC(=O)[C@@H](NC(=O)c1ccccc1)C(C)C	-2.2	6.0	35.9*	-5.2	-0.6
Cc1ccnc2c1ccc1c(C)ccnc12	-5.3	-24.7	43.2*	-18.4	1.0
CCc1c(C)sc2c1CCN(C(=O)Nc1ccc(F)c(Cl)c1)C2c1ccc(F)cc1 (stereo unspecified)	·	·	·	-12.3	9.8
COc1ccc2ccccc2c1/C=N\NC(=O)c1ccc(C)s1	-3.0	-36.6	40.2*	-19.9	-0.1
COc1ccc(C)cc1-n1nnc(C(=O)Nc2cccc(SC)c2)c1C	·	·	·	2.2	0.5
CCN(CCCNC(=O)c1ccc(Sc2ccc(Cl)cc2)c(NC(C)=O)c1)c1cccc(C)c1	·	·	·	-1.2	0.4
O=C(CSc1nnc(-c2ccccn2)n1Cc1ccccc1)Nc1ccc2c(c1)OCO2	-1.4	-22.4	14.6	32.2*	0.0
CC1CCN(CCCCOc2ccc(F)cc2)CC1	1.4	-11.5	44.2*	-14.1	0.8
COc1ccc(-c2noc(N(c3cccc(Cl)c3)c3nc(-c4ccc(OC)c(OC)c4)no3)n2)cc1OC	·	·	·	-0.6	-1.1
CCc1cccc(CC)c1NC(=O)CCCSc1nc2ccccc2s1	1.9	15.0	30.3*	-2.3	-1.4
COc1ccc(CNCc2c(C(=O)O)c(C)n(Cc3ccccc3C)c2C)c(OC)c1	·	·	·	6.9	·
COc1cc(CNc2ccc(O)cc2)cc(Br)c1OCc1ccccc1F	?	76.8*	2.5	5.8	-2.0
CCn1c(C(=O)N2CCCC(C(=O)N3CCN(c4ccccc4)CC3)C2)cc2sccc21 (stereo unspecified)	·	·	·	-3.1	-0.1
SMILES	D2 ag-1	D2 PAM-1	D2 antag	D2 PAM-2	D2 ag-2
Cc1nn(CC(=O)NC2CCCCC2)c(=O)c2cc3cc(F)ccc3n12	·	·	·	0.8	-0.3
CCN(C(=O)COC(=O)CCc1ccc(OC)cc1)c1c(N)n(Cc2ccccc2)c(=O)[nH]c1=O	0.1	10.7	33.8*	6.3	0.1
O=C(COCc1cc(-c2ccc3c(c2)OCO3)on1)N1CCCCC1	-0.5	-8.0	77.7*	4.1	-1.5
Cc1cc(C)n(C(C)CC(=O)Nc2ccc(C)c(N(C)C)c2)n1 (stereo unspecified)	·	·	·	3.3	-0.2
CN(C)S(=O)(=O)N1CCc2ccc(NC(=O)C3CCCO3)cc2C1 (stereo unspecified)	-0.8	-5.4	31.3*	0.1	0.8
O=C(O)COc1ccccc1/C=N/NC(=O)C(O)c1ccccc1 (stereo unspecified)	-6.4	-5.5	-15.1	1.1	0.0
CC1CCCCC1NC(=O)CN1CCN(Cc2ccccc2Cl)C1=O (stereo unspecified)	-3.5	-9.5	4.0	12.3	0.9
CN1CCN(S(=O)(=O)c2ccc(SCCOc3ccccc3)nc2)CC1	-3.5	-8.4	8.5	-2.4	-0.7
CC(C)Nc1nc(Cl)nc(NN(C)c2nc(N(C)C)nc(N(C)C)n2)n1	-4.3	-0.5	34.3*	-9.2	-1.0
CCN1CCN(c2cc(C)c3cc(NC(=O)/C=C/c4ccc(OCCC(C)C)cc4)ccc3n2)CC1	·	·	·	7.5	0.9
CCC(=O)N1CCc2cc(S(=O)(=O)CCC(=O)NCCC3=CCCCC3)ccc21	0.5	-16.8	·	·	·
COc1cccc(CNC(=O)CCc2c(C)nc3c(c(C)nn3-c3ccc(C)c(C)c3)c2C)c1	·	·	·	0.6	-0.1
COC(=O)c1cc2occc2n1Cc1ccc(Cl)cc1	-0.9	-9.4	-0.1	-6.9	-0.7
O=C(Cc1cc(=O)[nH][nH]1)N/N=C/c1ccccc1Cl	-1.1	2.5	-13.3	9.1	-0.3
Oc1cccc(Nc2nc(N3CCOCC3)nc(N3CCOCC3)n2)c1	3.4	5.2	36.0*	-4.3	1.1
COc1ccccc1OCc1ccc(C(=O)NN)o1	3.8	-16.0	76.5*	-19.3	-1.0
O=C(Cc1ccccc1[N+](=O)[O-])NC1CCN(Cc2ccccc2)CC1	-2.0	-5.2	48.4*	-28.8	1.5
O=C(Nc1sc2c(c1C(=O)NCc1ccco1)CCCC2)c1cc(=O)c2ccccc2o1	·	·	·	-9.4	·
COc1cccc(OC)c1C(=O)NCCSC1CCCCC1	0.9	1.7	40.5*	-6.5	-1.6
Cc1ccc(CC(=O)Nc2nncs2)cc1	0.1	4.0	47.3*	-0.5	0.3
N/C(=N\OC(=O)c1cccc(Cl)c1)c1ccncc1	?	16.1	-1.2	4.1	-0.2
CCOc1ccc(CNC(=O)C2CCCN(S(=O)(=O)N3CCC(C)CC3)C2)cc1OC (stereo unspecified)	-0.4	-3.4	·	·	·
COc1ccccc1NS(=O)(=O)c1cccc(C(=O)NCC(c2ccco2)N2CCCCC2)c1 (stereo unspecified)	-1.9	-40.5	2.4	4.0	-0.3
Clc1cccc(-c2nn3c(Cn4cnc5ccccc54)nnc3s2)c1	-3.0	-5.1	33.9*	12.6	2.9
CCCOc1ccc(CNC(=O)Cn2cc3c(n2)-c2c(oc(C(=O)N4CCOCC4)c2C)CC3)cc1	·	·	·	4.9	·
CC(C(=O)NCC1CCCCC1)N1CCc2ccccc2C1 (stereo unspecified)	-1.2	-30.9	54.4*	-19.3	1.9
O=S(=O)(N/N=C/c1ccc(N2CCOCC2)cc1)c1ccc(Br)cc1	-2.2	-8.4	1.9	30.9*	0.1
COc1ccc(-n2nc(C(=O)N3CCN(c4ccccc4OC)CC3)c3c4ccccc4n(C)c3c2=O)cc1Cl	·	·	·	6.2	-0.9
